Results from PMC7862700, “An all-to-all approach to the identification of sequence-specific readers for epigenetic DNA modifications on cytosine”.

Columns and labels:
Experiment in all cases: DAPPL (digital affinity profiling via proximity ligation, sequencing); 10 mM Tris-HCl pH 7.5, 50 mM NaCl, 1 mM DTT, 4% glycerol, room temperature, 30 min; GST-TFs on glutathione beads, 16-mer random dsDNA library, 0.1% formaldehyde crosslink after washing; high values mean tight binding
Conditions in all cases: protein: recombinant; tags: N-terminal GST; dsDNA, one strand shown
FLI1 = molecular target: T1, FLI1 (Homo sapiens, UniProt Q01543 1-452)
T1 sequence: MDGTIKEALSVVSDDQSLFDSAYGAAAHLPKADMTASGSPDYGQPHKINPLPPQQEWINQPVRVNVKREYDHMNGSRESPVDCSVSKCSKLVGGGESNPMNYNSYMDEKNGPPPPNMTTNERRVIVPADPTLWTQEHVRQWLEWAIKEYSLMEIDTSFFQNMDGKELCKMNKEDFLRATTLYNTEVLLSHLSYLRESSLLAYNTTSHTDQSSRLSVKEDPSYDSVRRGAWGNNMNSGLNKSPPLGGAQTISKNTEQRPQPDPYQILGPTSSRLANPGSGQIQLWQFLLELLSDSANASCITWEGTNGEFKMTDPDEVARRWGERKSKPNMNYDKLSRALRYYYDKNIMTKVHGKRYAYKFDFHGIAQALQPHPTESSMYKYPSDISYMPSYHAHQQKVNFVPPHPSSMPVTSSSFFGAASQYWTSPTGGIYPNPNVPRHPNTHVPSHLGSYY
In short: (§1)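 Pools were built from human transcription factors expressed in yeast as GST fusions, captured on glutathione beads and DNA-barcoded, along with a tag-only sample. Incubation with 200 nmole of a 16-mer random double-stranded DNA library lasted 30 min at room temperature in Tris/NaCl/DTT/glycerol buffer, and was followed by washing, 0.1% formaldehyde crosslinking, proximity ligation, PCR amplification and Illumina NextSeq500 sequencing. Binding signal is the quotient of each hexamer's read frequency for a factor and its frequency for the tag-only sample.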

ELK1 = molecular target: T2, ELK1 (Homo sapiens, UniProt P19419 1-428)
T2 sequence: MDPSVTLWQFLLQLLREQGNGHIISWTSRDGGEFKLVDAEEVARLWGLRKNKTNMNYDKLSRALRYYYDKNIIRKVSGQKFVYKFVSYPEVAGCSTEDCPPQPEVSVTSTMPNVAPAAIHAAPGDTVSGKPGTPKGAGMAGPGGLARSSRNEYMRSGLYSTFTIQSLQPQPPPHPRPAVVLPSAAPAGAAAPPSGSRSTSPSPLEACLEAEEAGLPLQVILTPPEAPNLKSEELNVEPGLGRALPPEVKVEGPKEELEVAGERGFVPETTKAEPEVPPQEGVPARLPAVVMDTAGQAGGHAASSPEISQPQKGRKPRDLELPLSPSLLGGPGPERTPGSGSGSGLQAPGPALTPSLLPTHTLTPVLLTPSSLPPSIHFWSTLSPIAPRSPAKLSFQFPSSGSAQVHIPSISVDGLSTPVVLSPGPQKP
In short: as §1

GABPA = molecular target: T3, GABPA (Homo sapiens, UniProt Q06546 1-454)
T3 sequence: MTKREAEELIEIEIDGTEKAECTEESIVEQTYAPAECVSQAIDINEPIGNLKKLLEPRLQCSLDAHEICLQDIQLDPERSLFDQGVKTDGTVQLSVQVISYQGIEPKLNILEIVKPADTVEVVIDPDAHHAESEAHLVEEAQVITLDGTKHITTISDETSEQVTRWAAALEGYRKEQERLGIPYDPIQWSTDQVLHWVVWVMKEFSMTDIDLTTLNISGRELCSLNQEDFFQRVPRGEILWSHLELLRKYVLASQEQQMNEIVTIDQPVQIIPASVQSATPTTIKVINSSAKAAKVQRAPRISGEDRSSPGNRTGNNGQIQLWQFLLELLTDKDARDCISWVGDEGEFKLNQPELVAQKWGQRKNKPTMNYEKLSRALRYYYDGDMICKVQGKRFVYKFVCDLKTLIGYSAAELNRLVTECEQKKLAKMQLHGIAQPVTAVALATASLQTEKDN
In short: as §1

ERG = molecular target: T4, ERG (Homo sapiens, UniProt P11308 1-479)
T4 sequence: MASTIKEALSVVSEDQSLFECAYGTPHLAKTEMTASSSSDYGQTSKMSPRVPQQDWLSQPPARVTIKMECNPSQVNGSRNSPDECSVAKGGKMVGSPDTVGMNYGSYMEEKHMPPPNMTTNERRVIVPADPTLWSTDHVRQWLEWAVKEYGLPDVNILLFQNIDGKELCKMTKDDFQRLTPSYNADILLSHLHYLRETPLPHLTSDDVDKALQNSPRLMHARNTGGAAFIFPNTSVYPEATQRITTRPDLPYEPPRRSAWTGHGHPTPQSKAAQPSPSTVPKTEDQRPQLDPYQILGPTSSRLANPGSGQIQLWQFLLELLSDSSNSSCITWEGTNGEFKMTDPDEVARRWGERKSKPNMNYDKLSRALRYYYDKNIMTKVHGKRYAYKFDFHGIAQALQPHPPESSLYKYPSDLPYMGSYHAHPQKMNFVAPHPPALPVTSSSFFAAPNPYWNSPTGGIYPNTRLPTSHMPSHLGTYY
In short: as §1

ELF1 = ELF1 (Homo sapiens, UniProt P32519 1-619)
In short: as §1

EHF = molecular target: T5, EHF (Homo sapiens, UniProt Q9NZC4 1-300)
T5 sequence: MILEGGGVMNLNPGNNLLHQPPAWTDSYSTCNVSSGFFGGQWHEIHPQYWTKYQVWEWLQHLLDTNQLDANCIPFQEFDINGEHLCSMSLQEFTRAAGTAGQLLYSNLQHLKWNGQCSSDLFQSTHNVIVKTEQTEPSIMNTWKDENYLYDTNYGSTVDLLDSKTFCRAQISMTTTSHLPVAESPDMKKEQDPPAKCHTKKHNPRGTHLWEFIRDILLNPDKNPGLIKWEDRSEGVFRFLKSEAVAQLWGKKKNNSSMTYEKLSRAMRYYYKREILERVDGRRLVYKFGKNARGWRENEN
In short: as §1

SPI1 = SPI1 (Homo sapiens, UniProt P17947 1-270)
In short: as §1

SPIB = SPIB (Homo sapiens, UniProt Q01892 1-262)
In short: as §1

ELK3 = molecular target: T6, ELK3 (Homo sapiens, UniProt P41970 1-407)
T6 sequence: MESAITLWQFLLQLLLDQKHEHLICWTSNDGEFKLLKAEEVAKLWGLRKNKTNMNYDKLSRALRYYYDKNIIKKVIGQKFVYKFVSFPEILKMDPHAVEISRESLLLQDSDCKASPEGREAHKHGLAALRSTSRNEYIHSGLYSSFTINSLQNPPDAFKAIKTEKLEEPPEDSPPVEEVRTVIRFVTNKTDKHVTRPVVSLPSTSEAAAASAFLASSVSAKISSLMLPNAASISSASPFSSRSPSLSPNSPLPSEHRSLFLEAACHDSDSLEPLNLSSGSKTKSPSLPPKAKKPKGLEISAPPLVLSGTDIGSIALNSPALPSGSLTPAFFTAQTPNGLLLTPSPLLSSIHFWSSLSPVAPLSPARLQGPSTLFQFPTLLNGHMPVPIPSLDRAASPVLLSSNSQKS
In short: as §1

Chain of ELF1 (P32519 whole entry): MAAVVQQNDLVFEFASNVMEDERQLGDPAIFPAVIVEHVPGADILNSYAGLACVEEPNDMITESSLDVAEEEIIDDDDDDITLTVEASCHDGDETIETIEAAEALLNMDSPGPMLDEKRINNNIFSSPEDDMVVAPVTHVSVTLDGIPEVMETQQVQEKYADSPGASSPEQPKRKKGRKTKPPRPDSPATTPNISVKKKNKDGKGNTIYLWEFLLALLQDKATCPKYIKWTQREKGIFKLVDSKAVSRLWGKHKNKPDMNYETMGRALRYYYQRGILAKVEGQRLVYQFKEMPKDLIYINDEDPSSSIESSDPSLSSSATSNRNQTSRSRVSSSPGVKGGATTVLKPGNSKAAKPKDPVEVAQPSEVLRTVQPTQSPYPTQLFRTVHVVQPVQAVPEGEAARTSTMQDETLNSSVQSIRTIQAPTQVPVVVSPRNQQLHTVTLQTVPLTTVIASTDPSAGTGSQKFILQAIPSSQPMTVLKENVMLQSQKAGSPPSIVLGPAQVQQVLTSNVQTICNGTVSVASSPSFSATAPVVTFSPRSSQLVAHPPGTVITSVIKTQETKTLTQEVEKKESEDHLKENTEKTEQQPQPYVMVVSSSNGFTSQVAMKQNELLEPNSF
Chain of SPIB (Q01892 whole entry): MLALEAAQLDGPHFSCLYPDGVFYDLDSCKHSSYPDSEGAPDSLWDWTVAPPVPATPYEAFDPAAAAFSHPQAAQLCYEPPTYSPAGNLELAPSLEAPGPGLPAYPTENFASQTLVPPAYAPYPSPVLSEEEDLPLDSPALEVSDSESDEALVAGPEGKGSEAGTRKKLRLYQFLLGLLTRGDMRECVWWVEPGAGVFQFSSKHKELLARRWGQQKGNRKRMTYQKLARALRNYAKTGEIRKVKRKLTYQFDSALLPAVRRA

Sequence	binding signal (FLI1)	binding signal (ELK1)	binding signal (GABPA)	binding signal (ERG)	binding signal (ELF1)	binding signal (EHF)	binding signal (SPI1)	binding signal (SPIB)	binding signal (ELK3)
GGTAAT	1.15 fold enrichment (6-mer frequency, TF over GST control)	1.1 fold enrichment (6-mer frequency, TF over GST control)	1.22 fold enrichment (6-mer frequency, TF over GST control)	1.08 fold enrichment (6-mer frequency, TF over GST control)	1.17 fold enrichment (6-mer frequency, TF over GST control)	1.2 fold enrichment (6-mer frequency, TF over GST control)	1.04 fold enrichment (6-mer frequency, TF over GST control)	1.11 fold enrichment (6-mer frequency, TF over GST control)	–
TAGCTG	1.29 fold enrichment (6-mer frequency, TF over GST control)	1.19 fold enrichment (6-mer frequency, TF over GST control)	1.21 fold enrichment (6-mer frequency, TF over GST control)	1.11 fold enrichment (6-mer frequency, TF over GST control)	1.24 fold enrichment (6-mer frequency, TF over GST control)	1.31 fold enrichment (6-mer frequency, TF over GST control)	1.22 fold enrichment (6-mer frequency, TF over GST control)	1.3 fold enrichment (6-mer frequency, TF over GST control)	–
ACGGCC	1.1 fold enrichment (6-mer frequency, TF over GST control)	1.13 fold enrichment (6-mer frequency, TF over GST control)	1.12 fold enrichment (6-mer frequency, TF over GST control)	1.09 fold enrichment (6-mer frequency, TF over GST control)	1.09 fold enrichment (6-mer frequency, TF over GST control)	1.09 fold enrichment (6-mer frequency, TF over GST control)	1.09 fold enrichment (6-mer frequency, TF over GST control)	1.26 fold enrichment (6-mer frequency, TF over GST control)	–
AATAGA	1.06 fold enrichment (6-mer frequency, TF over GST control)	1.09 fold enrichment (6-mer frequency, TF over GST control)	1.11 fold enrichment (6-mer frequency, TF over GST control)	1.12 fold enrichment (6-mer frequency, TF over GST control)	1.09 fold enrichment (6-mer frequency, TF over GST control)	1.08 fold enrichment (6-mer frequency, TF over GST control)	1.08 fold enrichment (6-mer frequency, TF over GST control)	1.05 fold enrichment (6-mer frequency, TF over GST control)	–
CCGGGT	1.2 fold enrichment (6-mer frequency, TF over GST control)	1.06 fold enrichment (6-mer frequency, TF over GST control)	1.01 fold enrichment (6-mer frequency, TF over GST control)	1.12 fold enrichment (6-mer frequency, TF over GST control)	1.13 fold enrichment (6-mer frequency, TF over GST control)	1.17 fold enrichment (6-mer frequency, TF over GST control)	1.01 fold enrichment (6-mer frequency, TF over GST control)	1.16 fold enrichment (6-mer frequency, TF over GST control)	–
CCGCGT	1.29 fold enrichment (6-mer frequency, TF over GST control)	1.11 fold enrichment (6-mer frequency, TF over GST control)	1.06 fold enrichment (6-mer frequency, TF over GST control)	1.13 fold enrichment (6-mer frequency, TF over GST control)	1.1 fold enrichment (6-mer frequency, TF over GST control)	1.18 fold enrichment (6-mer frequency, TF over GST control)	1.12 fold enrichment (6-mer frequency, TF over GST control)	1.16 fold enrichment (6-mer frequency, TF over GST control)	–
GATGTC	1.25 fold enrichment (6-mer frequency, TF over GST control)	1.37 fold enrichment (6-mer frequency, TF over GST control)	1.24 fold enrichment (6-mer frequency, TF over GST control)	1.41 fold enrichment (6-mer frequency, TF over GST control)	1.22 fold enrichment (6-mer frequency, TF over GST control)	1.31 fold enrichment (6-mer frequency, TF over GST control)	1.23 fold enrichment (6-mer frequency, TF over GST control)	1.37 fold enrichment (6-mer frequency, TF over GST control)	1.19 fold enrichment (6-mer frequency, TF over GST control)
TATGCC	1.11 fold enrichment (6-mer frequency, TF over GST control)	1.27 fold enrichment (6-mer frequency, TF over GST control)	1.21 fold enrichment (6-mer frequency, TF over GST control)	1.17 fold enrichment (6-mer frequency, TF over GST control)	1.2 fold enrichment (6-mer frequency, TF over GST control)	1.18 fold enrichment (6-mer frequency, TF over GST control)	1.11 fold enrichment (6-mer frequency, TF over GST control)	1.26 fold enrichment (6-mer frequency, TF over GST control)	–
